According to publication PMC5540273 (PLoS ONE, 2017):

test system: WNK2; conditions: concentration: 1 μM,replicates: in singlicate; n = 1
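Also: KINOMEscan kinase panel screen.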

Row | Structure (SMILES) | %Inh [%]
1 | Cc1n[nH]c2cc(Nc3ccnc(Nc4cccc(CN5CCOCC5)c4)n3)ccc12 [GW682569] | 19
2 | Cn1ccc2ncnc(Oc3ccc(NC(=O)Nc4ccnc(C(F)(F)F)c4)c(Cl)c3)c21 | 0
3 | COC(=O)c1cccc(NC(=O)NC2CCN(c3ccnc(NCc4ccc(F)cc4)n3)CC2)c1 [GSK1379860] | 9
4 | CCn1c(-c2nonc2N)nc2cncc(Br)c21 [SB-738004] | 8
5 | C[C@@H]1CCN(C(=O)N2CCCC2)C[C@@H]1N(C)c1ncnc2[nH]ccc12 | 45
6 | O=C(NOCC1CC1)c1cc(Br)c(F)c(F)c1Nc1ccc(I)cc1Cl | 0
7 | C[C@@H](Oc1cc(-n2cnc3cc(-c4cnn(C)c4)ccc32)sc1C(N)=O)c1ccccc1Cl [GSK580432] | 91.4
8 | CN(c1ccc2c(c1)nc(NCc1ccc(F)cc1)n2C)c1ccnc(Nc2ccc(CS(C)(=O)=O)cc2)n1.Cl [GW813244] | 3
9 | NC(=O)Nc1sc(-c2ccc(F)cc2)cc1C(N)=O [GW789449] | 0
10 | O=C(Nc1n[nH]c2cc(-c3ccco3)ccc12)C1CC1 [SB-737447] | 0
11 | CCn1c(-c2nonc2N)nc2cncc(CNC3CCNCC3)c21.Cl [SB-747651] | 0
12 | C[C@@H]1CNc2c(sc3ccc4nc(-c5ccc(O)cc5)ccc4c23)C(=O)N1 | 2
13 | O=C(Nc1ccc(Oc2ccc3nc(NC(=O)C4CC4)cn3n2)c(F)c1)c1cccn(-c2ccccc2)c1=O | 0
14 | CS(=O)(=O)c1cccc(CNc2nc(Nc3ccc4c(c3)[C@@H]3C[C@@H]4CNC3=O)ncc2C(F)(F)F)c1 | 0
15 | COc1cccc(OC)c1C(=O)Nc1cccc(-c2nn3ccccc3c2-c2ccnc(Nc3cccc(F)c3)n2)c1 [GSK361065] | 0
16 | OCCn1cc(-c2cnc3nnn(Cc4ccc5ncccc5c4)c3n2)cn1 | 0
17 | CC(=O)Nc1ccc(-c2cc3ncnc(SCC(=O)O)c3s2)cc1 | 0
18 | CCN1CCN(CCCC(=O)Nc2n[nH]c3nc(-c4ccc(O)cc4)c(Br)cc23)CC1 [SB-731579] | 0
19 | O=C(Nc1cccc(Oc2ccc3nccn3n2)c1)Nc1cccc(C(F)(F)F)c1 | 0

Row | Structure (SMILES) | %Inh [%]
20 | Nc1nccc(-c2ccc3c(N)n[nH]c3c2)n1 [GSK1034945] | 0
21 | COc1cc2c(Nc3ccc(NC(=O)c4ccccc4)cc3)ncnc2cc1OCCCN1CCOCC1 [GSK301329] | 31
22 | COC(=O)c1cccc(NC(=O)NC2CCN(c3ccnc(Nc4cc(OC)c(OC)c(OC)c4)n3)C2)c1 (stereo not shown) [GSK1379767] | 24
23 | COC(=O)Nc1nc2cc(Oc3ccc(NC(=O)Nc4cc(C(F)(F)F)ccc4Cl)cc3)ccc2[nH]1.Cl [GW697465] | 11
24 | COc1cc2ncn(-c3cc(OCC4CCCCC4)c(C(N)=O)s3)c2cc1OC [GSK204559] | 0
25 | CCCC(=O)Nc1n[nH]c2ncccc12 [SB-601436] | 0
26 | Cl.c1ccc(Oc2ccc(Nc3ccnc4cc(-c5ccc(CN6CCNCC6)o5)ccc34)cc2)nc1 [GW567142] | 16
27 | C[C@@H]1CNc2c(sc3ccc4nc(-c5ccncc5)ccc4c23)C(=O)N1 | 0
28 | CCOC(=O)N1CCC(n2cnc(-c3ccc(F)cc3)c2-c2ccnc(N)n2)CC1 [SB-219952] | 72
29 | CC(=O)Nc1nc2cnc(Nc3cc(NC(=O)c4cccc(CC(C)(C)C#N)c4)ccc3C)nc2s1 | 47
30 | Cn1ccc2ncnc(Oc3ccc(NC(=O)Nc4cnn(C(C)(C)C)c4)c(Cl)c3)c21 | 0
31 | Cc1ccc(CC(=O)N2CCc3cc(-c4cn(C)c5ncnc(N)c45)ccc32)cc1 [GSK2634758] | 0
32 | N#Cc1cccc(C(=O)NC2CCN(c3ccnc(Nc4ccc(F)cc4)n3)C2)c1 (stereo not shown) [GSK1379708] | 0
33 | Cl.Nc1n[nH]c2cc(-c3ccccn3)ccc12 [GSK2189892] | 5
34 | Cc1nnc(-c2ccc3occ(-c4ccc(S(C)=O)cc4)c3n2)o1 (stereo not shown) | 0
35 | NC(=O)c1ccc(-c2cc3ncnc(SCC(=O)O)c3s2)cc1 | 0
36 | Cc1cccc2c(-c3ccncc3)c(-c3ccc(F)cc3)nn12.Cl [GW461487] | 0
37 | CC(=O)c1c(-c2ccncc2)[nH]c(-c2ccncc2)c1C [GW493036] | 0
